Screening results deposited in PubChem by National Center for Advancing Translational Sciences (NCATS).
HEK cytotox = kills HEK 293 cells | 94,000 tested, 6.6% active | Potency, µM (highest dose often 115 µM), inactives show top-dose activity change, negative = cytotoxicity, hits mostly inhibitors | HEK 293 viability, ATP luminescence (CellTiter-Glo), 48-72 h | AID 1345083; note: nearly all actives have a fitted effect of over 60% in size
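qHTS cytotoxicity; HEK 293, 250 cells/well; compound pinned; 48 or 72 hr, 37 degree Celsius, 5% CO2, 95% humidity; CellTiter-Glo, 10 min RT; luminescence (ATP).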
NPR1 antag = blocks ANP-stimulated signaling of human Npr1 receptor; P16066; HEK293 hNpr1 GloSensor cGMP, ANP-stimulated luminescence; Potency, µM (highest dose often 46.3 µM), for the others: at the highest dose activity change, negative = inhibition, hits mostly inhibitors; 76,000 tested, 1.6% active; AID 1347048; calls by dose curve; note: nearly all actives have a fitted effect of over 60% in size
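Compound pre-incubated 30 min at room temperature on GloSensor-loaded HEK293 cells stably carrying hNpr1 and the pGS-40F cGMP biosensor. Stimulation uses hNppA at 0.1 nM final; luminescence is taken at baseline and 20 min post-agonist.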
Luciferase inh = inhibitors of firefly (Photinus pyralis) luciferase | P08659 | purified P. pyralis luciferase, luminescence, biochemical | Potency, µM (titrated, usually from 115 µM), actives largely listed as inhibitors | 76,000 tested, 2.5% active; note: nearly all actives have a fitted effect of over 65% in size
Target sequence (P08659 whole entry, looked up): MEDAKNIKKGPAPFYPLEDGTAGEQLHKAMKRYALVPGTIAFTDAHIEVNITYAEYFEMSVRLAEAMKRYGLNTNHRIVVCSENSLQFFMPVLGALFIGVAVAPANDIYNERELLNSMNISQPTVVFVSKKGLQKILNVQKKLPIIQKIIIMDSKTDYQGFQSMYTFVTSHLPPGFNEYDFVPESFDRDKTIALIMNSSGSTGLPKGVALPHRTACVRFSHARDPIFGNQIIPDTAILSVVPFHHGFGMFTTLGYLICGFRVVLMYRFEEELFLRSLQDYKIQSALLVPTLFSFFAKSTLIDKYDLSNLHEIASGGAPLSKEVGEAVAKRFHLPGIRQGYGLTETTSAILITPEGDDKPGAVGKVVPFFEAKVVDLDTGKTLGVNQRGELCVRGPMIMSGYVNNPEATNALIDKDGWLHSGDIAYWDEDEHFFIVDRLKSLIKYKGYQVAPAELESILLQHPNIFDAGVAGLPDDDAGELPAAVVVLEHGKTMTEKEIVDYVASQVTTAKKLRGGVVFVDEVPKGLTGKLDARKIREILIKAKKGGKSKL
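Purified 10nM P. pyralis luciferase with 10uM D-luciferin and 10uM ATP in 50mM Tris acetate pH 7.5, 10mM Mg acetate, 0.01% Tween-20, 0.05% BSA. qHTS titration; luminescence read by CCD imager.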
3T3 cytotox = NIH 3T3 cell cytotoxicity; NIH 3T3 viability, CellTiter-Glo ATP luminescence, 48-72 h; Potency, µM (highest dose often 96.7 µM), inactives show top-dose activity change, negative = cytotoxicity, most hits filed as inhibitors; 94,000 tested, 4.3% active; AID 1345082; note: nearly all actives have a fitted effect of over 55% in size
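Mouse fibroblast NIH 3T3 cells, 400 per well, received compound via pintool and were incubated for 48 or 72 hr prior to CellTiter-Glo ATP luminescence measurement.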
Active calls of the source: *; i = inactive; ? = inconclusive; . = no result given; ! = not active in a repeat; [ ] = remark or other dose. Most compounds without a hit are left out; they make up all but 11% or so of the library. Unless noted, calls come from the whole dose curve; as a rule, active = well fitted curve in the direction sought with a large enough effect; inconclusive = small, poorly fitted or top-dose-only effect, or another doubt; inactive = no such curve, though single readings can be large; an effect the other way counts as inactive or inconclusive. % is set by controls: 0 for no effect and ±100 for the full control effect; potency is the fitted concentration of half-maximal effect.

SMILES	HEK cytotox	NPR1 antag	Luciferase inh	3T3 cytotox
COc1ccc(OCC(O)CN2CCC(=O)N(C/C=C/c3ccccc3)CCc3ccccc32)cc1 (stereo not given)	28.2µM*	.	.	?
Clc1ccc(-c2cnc([C@@H]3COCCN3Cc3cnc4ccccc4c3)[nH]2)s1	89.1µM*	?	i	?
O=C(NC1CCN(Cc2cccc(-c3cccs3)c2)CC1)c1cccc(Cl)c1	20µM*!	.	.	?
CNC(=O)c1cc(C2CC2)nc2c1c(C1CCN([S+](=O)([O-])c3ccc(C)cc3)CC1)nn2C	50.1µM*	.	.	?
CC(C)=CCn1c(-c2ccc(F)cc2)cn2cc(C(=O)N3CC[C@H](O)C3)nc2c1=O	-14.7%	6.0%	i	?
COc1cccc(C(=O)Nc2ccc3c(c2)CN(Cc2cccc(OC)c2OC)C(=O)C(C)O3)c1 (stereo not given)	28.2µM*	-18.5%	i	35.5µM*
Cc1ccc(NC(=O)N2C[C@@H](F)C[C@H]2C(=O)N2CCc3ccccc3C2)cc1F	39.8µM*	-1.1%	i	35.5µM*
CCOc1ccccc1CN1CCC2(CCN(C(=O)Nc3ccccc3)CC2)Oc2ccccc21	?	16.8%	i	?
O=C1COc2ccc(-c3cccnc3)nc2CN1Cc1ccc(C(F)(F)F)cc1	?	-17.3%[70.6 µM]	i	?
COC(=O)CNC(=O)c1cc(-c2ccsc2)c2nncn2n1	1.2%[172 µM]	.	.	-27.3%[138 µM]
CC(C)N[C@H]1C[C@@H](Cc2cc(-c3ccccc3)on2)C1(C)C	63.1µM*	4.2%[70.6 µM]	?	63.1µM*
O=C(NCc1ccc(F)cc1F)C1CCN(C(=O)c2ncn3c2COC(c2ccccc2)C3)CC1 (stereo not given)	-1.5%	-10.0%	35.5µM*	i
Cc1noc(C)c1-c1cc2cc(CN(C)C)oc2c(N2CCN(Cc3ccccc3)CC2)n1	50.1µM*	-3.3%	i	35.5µM*
COCCOc1ccc2c(n1)CCN(C(=O)c1ccc(OC)cc1)C2	5.0%	1.9%	i	-9.7%
CN(C)C(=O)c1cc(-c2ccc(Cl)cc2)cn1C	?	-0.3%	?	-24.7%
Cc1cccc(CN2CCCC(O)(CNCc3ncccc3C)C2=O)c1 (stereo not given)	?	-7.2%	i	14.1µM*
Cn1ccnc1CN1C(=O)CO[C@H](c2ccc(NC(=O)c3ccc(C(F)(F)F)cc3)cc2)[C@H]1CO	-25.7%	13.6%	35.5µM*	-25.2%
Cc1cccc(C(=O)N2CCC(c3noc(COc4cccnc4)n3)CC2)c1	?	4.5%	i	?
CN(Cc1ccccc1)C(=O)CN1C(=O)COc2ccc(C(=O)COc3ccc(F)cc3)cc21	20µM*	-1.4%	i	?
COc1ccccc1-c1nc(-c2c(C)noc2C)cc2cc(CN(C)C)oc12	?	1.0%[70.6 µM]	i	?
CC1CCN(C(=O)c2cc3c(s2)CCN(C(=O)c2ccc(Cl)cc2)C3)CC1	39.8µM*	-14.4%	i	?
COc1ccc(OC)c(NC(=O)c2cccc3c2CCN3C(=O)c2ccc(F)cc2)c1	?	-11.6%	i	-23.9%
CCOc1ccc(-c2cc3c(=O)n(CCNC(=O)c4ccc(OC)cc4)ccn3n2)cc1	-0.6%	-19.9%	i	-8.0%
CC(C)(C)C(=O)N1CCC2(CC1)C(=O)N(CC(=O)Nc1cccc(Cl)c1)CN2c1ccccc1	35.5µM*	-1.6%	i	31.6µM*
Cc1cccc(-c2ccc3c(c2)C(=O)N2CC[C@H](NS(=O)(=O)c4cccs4)[C@H]2C(=O)N3)c1C	?	-21.7%	i	?
SMILES	HEK cytotox	NPR1 antag	Luciferase inh	3T3 cytotox
CSc1ccc(-c2cccc(C(=O)NCC(=O)NC3CC3)c2)cc1	?	.	.	-31.1%
CC(=O)c1cc(C(=O)N2C[C@H]3CC[C@@H]2CN(CCCc2ccccc2)C3)cs1	?	-1.0%	i	?
Cc1nn2c(c1-c1ccccc1C(C)C)N(C(=O)c1cc3ccccc3n1C)CCC2	50.1µM*	?	i	22.4µM*
O=C(N[C@H]1[C@H](O)[C@H](O)C[C@@H]1c1ccc(C(F)(F)F)nc1)c1nc2ccccc2s1	-26.9%[172 µM]	-11.4%[70.6 µM]	44.7µM*	-21.8%[138 µM]
Cc1ccc(-n2nc(C)c([C@@H]3C=C[C@@H](NCc4ccc(N(C)C)cc4)C3)c2C)cc1Cl	8.91µM*	?	25.1µM*	7.94µM*
O=c1c2nc(-c3ccccc3)ccc2ncn1-c1ccc(F)cc1F	?	6.8%[70.6 µM]	i	28.2µM*
O=C(Cc1ccsc1)N1CCCN(c2cc(-c3ccc(Cl)cc3)[nH]n2)CC1	?	?	i	?
COc1cc(F)ccc1-c1nccc2c(=O)cc(N3CCOCC3)oc12	-6.4%[172 µM]	1.6%[70.6 µM]	i	44.7µM*
O=c1cc(N2CCOCC2)oc2c(-c3ccc(F)c(Cl)c3)nccc12	-11.6%[172 µM]	4.2%[70.6 µM]	i	17.8µM*
Cc1ccc(CN2CCn3c(nn(-c4ccc(C(F)(F)F)cc4)c3=O)C2)cc1	?	3.5%	i	?
O=C(CN1CCCCCC1)N1CC(Oc2ccc(-c3noc(-c4ccccc4)n3)cc2)C1	?	-12.0%	?	?
OCC1(CCOc2ccccc2)CCN(c2nnnn2-c2ccccc2)CC1	?	0.3%	i	?
COc1ccc(-c2ccccc2C(=O)NCC(F)F)nn1	0.4%[172 µM]	.	.	-8.8%[138 µM]
Cc1ccc(C)c(-n2nc(-c3c(C)nc4scc(CC(=O)NCc5ccco5)n4c3=O)cc2C)c1	35.5µM*	-18.5%	i	?
Cc1cccc(-c2noc([C@@H]3C[C@@H](O)CN3Cc3ccc(Cl)cc3)n2)c1	100µM*	-16.2%[70.6 µM]	63.1µM*	?
O=C(c1cc2ccccc2[nH]1)N1CCC2(CC1)CN(c1ncccn1)CC2CO (stereo not given)	79.4µM*	-12.5%	i	?
Cc1ccc(CCN2CCCCC23Cc2ccccc2CN([S+](C)(=O)[O-])C3)cc1 (stereo not given)	79.4µM*	.	.	?
O=C(c1ccccc1Cl)N1CCC(C(=O)N2CCC(c3nc4ncccc4[nH]3)C2)CC1 (stereo not given)	-2.6%	.	.	-11.3%
COc1ncc(-c2nc(-c3c(C)noc3C)cc3c2cc(C)n3CCN(C)C)cn1	?	-3.1%[70.6 µM]	i	?
COc1ccc(-c2cc3c(ccn3C)c(C(=O)NCc3cccnc3)n2)cc1	112µM*	-29.6%[70.6 µM]	?	?
Cc1nn(-c2ccccc2)c2c1C(C1CC1)N(C1CCN(Cc3ccc(F)cc3)CC1)C2=O (stereo not given)	2.3%	.	.	-11.3%
CNC(=O)c1cc(C2CC2)nc2c1c(C1CCCN(C(=O)C3CC3)C1)nn2C (stereo not given)	-7.4%	.	.	-30.8%
Cc1ccc(CC2CCOC3(CCN(C(=O)c4cccc(C#N)c4)CC3)C2)cc1 (stereo not given)	50.1µM*	?	i	?
CNC(=O)c1cc(C2CC2)nc2c1c(C1CCN(C(=O)C3CC3)C1)nn2C (stereo not given)	0.0%	.	.	-20.9%
